RORgamma inh – blocks mouse ROR gamma transcriptional activity. P51450. actives 5.4% (n = 310,000). AID 2551. Drosophila S2 Gal4-RORgamma UAS-luciferase reporter, 20 h. Potency, µM (top dose mostly 53.6 µM), inactives show at the highest dose activity change, negative = inhibition, hits mostly inhibitors; note: potency is the fitted concentration of half-maximal effect; nearly all actives have a fitted effect of over 60% in size
Target sequence (P51450 whole entry, looked up, the tested form may be a part): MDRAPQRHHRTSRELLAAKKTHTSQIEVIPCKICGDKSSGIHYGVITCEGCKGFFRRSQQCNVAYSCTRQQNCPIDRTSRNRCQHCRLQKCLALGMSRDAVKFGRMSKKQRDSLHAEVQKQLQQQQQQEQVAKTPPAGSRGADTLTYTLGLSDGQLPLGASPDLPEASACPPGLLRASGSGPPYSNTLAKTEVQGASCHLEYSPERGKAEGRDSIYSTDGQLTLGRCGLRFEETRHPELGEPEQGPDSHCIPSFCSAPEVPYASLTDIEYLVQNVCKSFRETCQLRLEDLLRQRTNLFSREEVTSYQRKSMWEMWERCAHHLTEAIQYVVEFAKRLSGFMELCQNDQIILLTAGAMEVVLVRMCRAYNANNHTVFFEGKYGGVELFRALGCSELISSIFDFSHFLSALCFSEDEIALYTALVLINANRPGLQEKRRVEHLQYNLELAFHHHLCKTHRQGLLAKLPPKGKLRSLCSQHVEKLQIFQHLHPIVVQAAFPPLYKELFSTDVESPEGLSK
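ROR gamma transcriptional activity was tracked as Gal4-UAS luciferase output in stably transfected Drosophila Schneider cells, with compound added 1 hr before 700 uM copper sulfate induction and a 20 hr ambient-temperature incubation.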
TSHR antag – human thyrotropin receptor antagonism. activity change, negative = inhibition, % at 11.5 µM. actives 0.2% (n = 330,000). TSHR-expressing cells, TSH-stimulated cAMP HTRF, 2 h; stronger effect = lower value;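 active = activity change below a set negative limit, meaning inhibition stronger than a set level, cut at about -70% in these data; inconclusive = activity change between two set negative limits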
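TSHR-expressing cells, 200/well, pre-treated with compound, then stimulated with EC80 TSH (4nM final) for 2 hours at 37 deg C. cAMP measured by competitive HTRF: anti-cAMP cryptate antibody in lysis buffer plus cAMP-d2, read after 30 minutes at room temperature.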
FBPA coupling cs – coupling enzyme interference in Giardia aldolase counter-screen | coupling enzyme system counterscreen, AmpLite Red fluorescence | activity change, negative = inhibition, % at 58.2 µM, hits read low | actives 0.67% (n = 290,000); in the data active = activity change below about -30%
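First, compound is pin-transferred into glyceraldehyde-3-phosphate coupling-enzyme reagent at 57.5 uM final and held 10 min at RT. Next, substrate, coupling system and AmpLite Red are added. After 20 min RT, fluorescence (525/598 nm) is read.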
ELG1 repair inh – inhibitors of ELG1-dependent DNA repair in HEK293T cells. HEK293T ELG1-luciferase reporter, luminescence, 16 h; DNA damage induced by 5-fluorouridine. Potency, µM (doses to about 46.1 µM), for inactives: at the highest dose activity change, negative = inhibition, hits mostly inhibitors. actives 2.3% (n = 330,000); note: potency is the fitted concentration of half-maximal effect; nearly all actives have a fitted effect of over 55% in size
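In this reporter screen, reduction of luminescence relative to DMSO vehicle indicated activity. Compounds and 5-fluorouridine were added together to 2,000 cells per well, incubated for 16 hr at 37 °C, then developed with ONE-Glo.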
Gal4-VP16 FLuc – Gal4-VP16 reporter inhibition counter-screen | Drosophila S2 Gal4-VP16 UAS-luciferase, luminescence, 20 h | Potency, µM (doses to about 53.6 µM), without a hit: at the highest dose activity, negative = inhibition, most hits filed as inhibitors | actives 3.5% (n = 310,000);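 note: Gal4-VP16 expression switched on by copper sulfate through the metallothionein promoter; potency is the fitted concentration of half-maximal effect; nearly all actives have a fitted effect of over 50% in size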
Starred values were filed as active, the others as inactive. The list is not random: actives were taken first. Their share in the collection is about 8%. Unless noted, calls come from the whole dose curve; as a rule, active = well fitted curve in the direction sought with a large enough effect; inconclusive = small, poorly fitted or top-dose-only effect, or another doubt; inactive = no such curve, though single readings can be large; an effect the other way counts as inactive or inconclusive. % is set by controls: 0 for no effect and ±100 for the full control effect.

Screening Cc1cc(NC(=O)c2c(-c3ccccc3Cl)noc2C)no1 returned RORgamma inh -2%, TSHR antag 11, FBPA coupling cs 1, ELG1 repair inh -18% and Gal4-VP16 FLuc -3%.
Screening O=C(c1cc(-c2cccs2)nc2ccccc12)N1CCN(S(=O)(=O)c2ccccc2)CC1 returned RORgamma inh -17%, TSHR antag 13, FBPA coupling cs 1, ELG1 repair inh 16µM* and Gal4-VP16 FLuc -11%.
`COc1cccc(/C=N\NC(=O)c2ccc(Cn3cc(Br)c([N+](=O)[O-])n3)o2)c1O` gave RORgamma inh 3%, TSHR antag 20, FBPA coupling cs 3, ELG1 repair inh inconclusive and Gal4-VP16 FLuc 0.28µM*.
For O=C(O)c1cc(-c2cccnc2)nc2ccc(Br)cc12 the results were RORgamma inh -6%, TSHR antag 12, FBPA coupling cs 0, ELG1 repair inh -6% and Gal4-VP16 FLuc -4%.
For COc1ccccc1NC(=O)C1=C(C)NC2=C(C(=O)CC(c3ccc(OC)c(OC)c3)C2)C1c1coc2ccccc2c1=O (stereo not given) the results were RORgamma inh inconclusive, TSHR antag -1, FBPA coupling cs -4, ELG1 repair inh 10µM* and Gal4-VP16 FLuc -1%.
`CCOC(=O)N1CCC(Nc2cccc(SC)c2)CC1` gave RORgamma inh 6%, TSHR antag 0, FBPA coupling cs -44*, ELG1 repair inh inconclusive and Gal4-VP16 FLuc -5%.
O=C(N/N=C/c1coc2ccccc2c1=O)c1cccc([N+](=O)[O-])c1 was read as RORgamma inh 26%, TSHR antag -4, FBPA coupling cs 0, ELG1 repair inh -6% and Gal4-VP16 FLuc -3%.
For Oc1c(Cl)cc(Cl)cc1/C=N/NC(=S)NC1CC2C=CC1C2 (stereo not given) the results were RORgamma inh 4.5µM*, TSHR antag 1, FBPA coupling cs 6, ELG1 repair inh 15µM* and Gal4-VP16 FLuc 20µM*.
For Cc1sc2ncnc(N3CCC(C(=O)N(C)CC(=O)Nc4ccccc4Cl)CC3)c2c1C the results were TSHR antag -24, FBPA coupling cs 4 and ELG1 repair inh 7.3µM*.
Cc1cc(/C=N/NC(=O)C(O)(c2ccccc2)c2ccccc2)c(C)n1-c1ccc(C(=O)O)cc1 was read as RORgamma inh 11µM*, TSHR antag 9, FBPA coupling cs -8, ELG1 repair inh 1% and Gal4-VP16 FLuc inconclusive.
CCOC(=O)c1c(C)[nH]c(C(=O)OC(C)C(=O)Nc2ccccc2OC)c1C (stereo not given) was read as RORgamma inh -17%, TSHR antag 2, FBPA coupling cs -1, ELG1 repair inh inconclusive and Gal4-VP16 FLuc -8%.
`CC[C@]12c3[nH]c4ccc(Cl)cc4c3CCN1C(=O)[C@@H](CC(=O)NCCCn1ccnc1)C[C@@H]2C(=O)N1CCN(C(=O)C2CC2)CC1` gave TSHR antag 2 and ELG1 repair inh 13%.
Screening CCc1nnc(NC(=O)c2ccc(F)c(S(=O)(=O)N3CCCCC3)c2)s1 returned TSHR antag -9, FBPA coupling cs 4 and ELG1 repair inh inconclusive.
CCCn1c(C)nc2c(NC3CCN(Cc4ccccc4)C3)nc(C)nc21 (stereo not given) was read as RORgamma inh -12%, FBPA coupling cs 0 and Gal4-VP16 FLuc -6%.
N#CCCCS(=O)(=O)c1nnnn1-c1ccc(Br)cc1 was read as RORgamma inh 8%, FBPA coupling cs 1 and Gal4-VP16 FLuc -22%.
For O=C(Nc1nc2ccccc2[nH]1)c1ccc(Cl)c([N+](=O)[O-])c1 the results were RORgamma inh 2.8µM*, TSHR antag -6, FBPA coupling cs -2, ELG1 repair inh inconclusive and Gal4-VP16 FLuc inconclusive.
`O=C(C[C@H]1C/C=C\CC[C@H](Cc2ccc(F)cc2)C(=O)OC[C@H]2CCCN2C1=O)N[C@H](CO)Cc1ccccc1` gave TSHR antag -2 and ELG1 repair inh 23µM*.

From PubChem
